A1 inh: inhibitors of the anti-apoptotic protein A1, read as caspase activation; MEF A1-2A-BIM cells, Caspase-Glo 3/7 luminescence, 3 h; percent of clofoctol response, vehicle zero; caspase activation, % (test concentration not listed); 330,000 compounds, 0.066% hits; AID 2462;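 active = over half of replicate activation scores above 10%, or exactly half above 10 with the replicate mean above 10; inconclusive = replicate mean below 10 yet half the replicates above 10; inactive = over half of replicates below 10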
Efflux pump mplx: inhibitors of Candida antifungal efflux pumps expressed in yeast. inhibition, % at 10 µM. 330,000 compounds, 0.44% hits. S. cerevisiae Candida pump triplex, Nile Red efflux;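 active = plate passing quality check with inhibition over a set limit, or well fluorescence over plate mean plus 4 SD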;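 note: Nile Red retained in pooled yeast measured as flow cytometry median fluorescence; 0% = buffer negative control and 100% = Enniatin B positive control; higher means more Nile Red kept so more efflux inhibition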
AHR activator: activates the human aryl hydrocarbon receptor; activation, % at 5 µM; 320,000 compounds, 2.5% hits; AHR-responsive luciferase reporter cells, luminescence; P35869; in the data active = activation above about 47%;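 note: 0% = vehicle wells and 100% = reference agonist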
Mot1-301 SUMO: SUMOylation pathway inhibition by Mot1-301 growth rescue; S. cerevisiae Mot1-301 growth rescue, ATP luminescence, 38.5C; percent above DMSO median, 100 means doubled; growth rescue, % at 18.8 µM; 320,000 compounds, 1% hits; AID 2716;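 active = every valid replicate shows activation above 250% relative to neutral control wells; inactive = the rest, any valid replicate at or below 250%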;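 note: OY570 slx delta 5 strain wells were the positive control but not used for scaling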
VLA-4 inh: inhibition in a human VLA-4 binding assay; VLA-4 expressing cells, ligand binding flow cytometry; P13612; inhibition, % (about 7 µM as worked out from the volumes in the protocol); 330,000 compounds, 0.2% hits; in the data active = inhibition above about 50%
ALR H2O2 inh: inhibitors of human sulfhydryl oxidase ALR; P55789; purified ALR, DTT oxidation, H2O2 HRP-luminol luminescence; inhibition, % (concentration not given with the values); 290,000 compounds, 3.8% hits; AID 485317;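 active = mean replicate inhibition above about 79%, with every replicate also reaching it, limit read from the data; inconclusive = only one of the two criteria met; inactive = mean below limit and not every replicate reaching it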
Target sequence (P55789 whole entry, looked up): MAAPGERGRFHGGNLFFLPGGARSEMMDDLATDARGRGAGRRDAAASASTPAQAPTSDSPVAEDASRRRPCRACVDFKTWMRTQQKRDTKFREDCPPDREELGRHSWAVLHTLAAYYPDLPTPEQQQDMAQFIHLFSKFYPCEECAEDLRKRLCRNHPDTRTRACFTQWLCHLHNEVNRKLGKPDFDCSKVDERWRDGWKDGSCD
* hit, by the source's call; u = inconclusive; x = no result given. An excerpt weighted towards active compounds, which were near 7.2% of everything screened.

SMILES	A1 inh	Efflux pump mplx	AHR activator	Mot1-301 SUMO	VLA-4 inh	ALR H2O2 inh
O=C(c1cccn2c(=O)c3cc4ccccc4cc3nc12)N1CCN(c2ccccc2)CC1	-0.8	-0.1	71.3*	-19.7	-36.2	-10.5
COc1cc(/C=N/n2c(-c3cc(C)[nH]n3)n[nH]c2=S)cc(OC)c1OC	-0.5	0.1	0.5	6.3	-2.9	26.8
O=C(/C=C\c1cccs1)N1CCN(Cc2ccc3c(c2)OCO3)CC1	0.7	0.3	0.5	0.2	21.6	-3.3
Cc1nn(C)c(C)c1NC(=O)COc1ccc(F)cc1Br	0.3	0.1	-0.8	-14.1	0.0	-9.5
CCN1CCSc2ccc(C(=O)NCc3cccc(Br)c3)cc21	u	0.2	28.4	-15.0	15.3	17.6
Cc1ccc2c(c1)c(-c1ccccc1)nc1nncn12	0.1	-0.1	52.8*	5.0	7.0	x
O=C(CSc1nc2ccccc2[nH]1)Nc1ccc(N2CCOCC2)cc1	0.2	3.1	28.0	-1.1	-11.5	98.7*
O=C(Cc1cccs1)Nc1cccc(-c2nc3cc4ccccc4cc3[nH]2)c1	-8.8	0.1	0.4	811.3*	-169.2	24.2
CC(C)N(C(=O)CO/N=C/c1cccc([N+](=O)[O-])c1)C(C)C	0.5	0.1	2.3	-11.9	-3.8	-3.1
FC(F)(F)c1cccc(NC(=S)NCCc2ccccn2)c1	0.9	0.0	-5.6	x	9.3	77.4*
Cc1cc(Nc2ccccc2)n(-c2nc3ccccc3[nH]2)n1	2.2	-0.1	25.4	7.2	9.8	5.8
CCN(CCNC(=O)Cn1cc2c(n1)CCCC2)c1ccccc1	0.5	-0.1	3.4	-5.5	2.1	98.8*
Cc1cccc(CN2CCc3c([nH]c4ccccc34)C2C(C)(C)C)n1 (stereo not drawn)	0.9	0.1	59.8*	-6.2	0.6	13.3
CCC(=O)Nc1nc2ccc(NC(C)=O)cc2s1	-0.5	0.0	75.8*	39.0	4.8	-23.2
COc1ccc(OC)c(CNC(=O)COc2cc(=O)n(C)c3ccccc23)c1	x	0.0	57.0*	529.0	15.1	-10.1
c1cncc(CSc2ccc(-c3ccc4c(c3)OCO4)nn2)c1	-1.3	-0.1	94.6*	x	2.2	-0.1
CCOc1cc(C2C(C(=O)N3CCCCC3)=C(C)NC3=C2C(=O)CCC3)cc(Br)c1O (stereo not drawn)	-0.5	0.2	-0.4	0.6	5.5	-2.6
Clc1ccc(SCCOCCN2CCc3ccccc3C2)cc1	0.1	0.2	6.7	270.2*	-1.8	-4.1
CC(=O)Nc1cccc(N/C=C(\C=O)c2nc3ccccc3o2)c1	0.5	0.1	58.8*	173.0	-7.6	-2.8
CC1CCN(CC(O)COCCC23CC4CC(CC(C4)C2)C3)CC1 (stereo not drawn)	-0.8	-0.1	3.4	92.2	4.0	-3.5
Cc1cc(C(=O)Nc2ccc(F)cc2)c2ccccc2n1	-0.3	0.0	56.2*	-2.1	-1.2	3.8
COc1ccc(C(C)C)cc1S(=O)(=O)NC1CCCC1	1.2	0.0	1.2	-18.9	11.5	-6.0
CC1=NN(C(N)=S)C(=O)C1N=Nc1cccc(C(=O)O)c1 (stereo not drawn)	-7.8	0.1	x	-17.3	1.8	8.3
c1ccc(N2CCOCCOCCOCCOCCOCC2)cc1	-0.3	0.0	0.9	-5.4	-2.5	95.9*
CON(C)C(=O)CC(CN(Cc1ccccc1)C(=O)OC(C)(C)C)c1ccc(Cl)cc1 (stereo not drawn)	0.1	0.5	-0.9	-9.1	10.1	-1.0
SMILES	A1 inh	Efflux pump mplx	AHR activator	Mot1-301 SUMO	VLA-4 inh	ALR H2O2 inh
COc1ccc(NC2CCCN(C(=O)c3ccc(CSC)o3)C2)cc1OC (stereo not drawn)	0.6	0.0	9.1	40.0	-1.8	99.1*
C=CCNc1nc(-c2ccc3c(c2)OCCO3)cs1	-9.1	-0.6	13.2	1.9	3.7	67.7
CCc1nc(SCc2ccccn2)[nH]c(=O)c1C	0.1	-0.1	3.5	-1.9	0.4	-3.8
O=C(NCCCN1CCOCC1)c1ccc2c(c1)N(Cc1ccccc1)CCS2	0.3	0.1	4.5	-10.9	1.2	99.2*
Cc1cc(N/N=C/c2ccc3c(c2)OCO3)nc2ccccc12	-2.9	0.0	11.1	18.8	10.2	19.2
CN1CCSc2ccc(C(=O)NCc3ccccc3)cc21	-0.8	-0.1	61.8*	-9.1	0.1	38.6
O=C1c2cccnc2C(Nc2ccccc2Br)N1Cc1ccco1 (stereo not drawn)	1.1	-0.1	5.5	-9.0	11.8	56.0
Nc1ccc(SCC(=O)Nc2cccc([N+](=O)[O-])c2)cc1	-0.1	0.0	7.4	-1.6	23.4	98.7*

Source: PubChem (several laboratories)
